Sampled rows, rich in hits. Any-hit rate of the full collection: about 1.9%.
Vif imaging: HIV Vif self-association inhibitors, primary screen, imaging, HEK293T, single point | HEK293T cells, Vif self-association by quenched fluorescence, 24 h | inhibition, % at 7.49 µM | 0.35% of 340,000 active | AID 602346, 2012; in the data active = inhibition above about 50%, passing the limit was not always enough
NSD2 HMT inh: NSD2 histone methyltransferase inhibitors, primary screen, biochemical, AlphaScreen, single concentration, set 2. NSD2 peptide methylation, 120 min. inhibition, % at 12.5 µM. Histone-lysine N-methyltransferase NSD2 (Homo sapiens), O96028. 0.54% of 310,000 active
ATG4B inhibitor: ATG4B protease inhibitors, primary screen, biochemical, fluorescence, uHTS; inhibition, % at 8.33 µM; 0.51% of 340,000 active; ATG4B cleavage of LC3-PLA2, NBD-HPC fluorescence, 1 h; Cysteine protease ATG4B (Homo sapiens), Q9Y4P1; in the data active = inhibition above about 40%
CaV13 ICDI inh: Primary screen for inhibitors of IQ motif and Ca2+-dependent inactivation inhibitor domain binding in CACNA1D, Förster resonance energy transfer in living cells, … | 0.098% of 340,000 active | inhibition, % at 12.3 µM | HEK cells, CFP/YFP FRET ICDI-IQ, plate reader, 10 min; percent FRET-ratio fall versus neutral wells | AID 743397;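 active = mean replicate inhibition of at least 30% and at least 1% of replicates passing that level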;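 note: 0% = median of the neutral control wells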
DSG3 Ab inh: inhibitors of pemphigus antibody binding to DSG3, primary screen, biochemical, bead-based, flow cytometry, scFv-GFP. Desmoglein-3 (Homo sapiens), P32926. DSG3-coupled beads, scFv-anti-DSG3-GFP binding; hits give low values. binding (percent of control), % at 10 µM. 0.48% of 310,000 active. AID 588358, 2011;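 active = binding more than 3 SD below its plate's average and above zero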;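 note: hits lower antibody fragment binding to DSG3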
Glyco luc inh: increase of ERlucT glycosylation luciferase signal, primary screen, N-linked glycosylation inhibitor project, D54 ERlucT cells, luminescence, set 2; 0.23% of 360,000 active; D54 ERlucT glycosylation luciferase reporter, 24 h; percent of 100 nM tunicamycin response; reporter increase, % at 12.5 µM; AID 588692, 2011;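 active = mean luciferase reporter signal, scaled so untreated is 0 and the glycosylation-blocking control 100, at or above a set limit in every replicate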;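 note: luciferase carries N-glycosylation sites so blocking glycosylation raises the light; 0% = median of neutral control wells and 100% = median of 100 nM tunicamycin wells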
ATG4B conf: ATG4B protease inhibitors, retest, confirmation, biochemical, fluorescence, single concentration | shares compounds with ATG4B inhibitor | ATG4B protease fluorescent substrate cleavage assay | inhibition, % at 8.33 µM | 92% of 320 active; in the data active = inhibition above about 39%
PLA2 counter: PLA2 enzyme inhibition, counter-screen for ATG4B inhibitor project, biochemical, single concentration, uHTS hits | shares compounds with ATG4B inhibitor | purified PLA2, NBD-C6-HPC fluorescence, 45 min | inhibition, % at 8.33 µM | 66% of 1,600 active
Active calls of the source: *. Cut-off read from the data, not from the text of the source, unless noted: active = inhibition above about 50%; inactive = the rest.

Results for Cc1cc(C)c(-c2c(N)cc(Br)cc2Br)c(N)c1 ?
Vif imaging: -21; NSD2 HMT inh: -2; ATG4B inhibitor: 57*; CaV13 ICDI inh: -9; DSG3 Ab inh: 105; Glyco luc inh: -2; PLA2 counter: 65*

What do the screens show for `Cc1ccc(NC(=O)C2CCN(c3ncnc4c3nc3n4CCCCC3)CC2)cc1Cl`?
Vif imaging: -2; NSD2 HMT inh: 9; ATG4B inhibitor: 60*; CaV13 ICDI inh: -6; DSG3 Ab inh: 100; Glyco luc inh: -2; PLA2 counter: 69*

Results for O=C(C=Cc1ccccc1)c1ccc([N+](=O)[O-])cc1 ?
Vif imaging: -4; NSD2 HMT inh: 6; ATG4B inhibitor: -7; CaV13 ICDI inh: -8; DSG3 Ab inh: 114; Glyco luc inh: 4

How did CN(c1ccccc1)c1ccc(/C=C/[N+](=O)[O-])cc1 do in these assays?
Vif imaging: 0; NSD2 HMT inh: 0; ATG4B inhibitor: 5; CaV13 ICDI inh: -12; DSG3 Ab inh: 187; Glyco luc inh: -20

What do the screens show for `Cc1cccc2nc(-c3cccnc3)c(NCCC(C)C)n12`?
Vif imaging: 0; NSD2 HMT inh: 0; ATG4B inhibitor: 40*; CaV13 ICDI inh: -3; DSG3 Ab inh: 97; Glyco luc inh: -2; PLA2 counter: 51*

Results for CC1(C)CC(=O)C(C(O)c2ccc([N+](=O)[O-])cc2)C(C)(C)N1 (stereo not drawn) ?
Vif imaging: 8; NSD2 HMT inh: 4; ATG4B inhibitor: 3; CaV13 ICDI inh: -17; DSG3 Ab inh: 99; Glyco luc inh: 3

Results for O=c1cc(-c2ccccc2)oc2cc(O)c(O)c(O)c12 ?
Vif imaging: 8; ATG4B inhibitor: -25; DSG3 Ab inh: 97; Glyco luc inh: -9

What do the screens show for `Cc1ccc([C@H]2C(C(=O)O)=CC[C@@H](c3cccc(Cl)c3)N2S(=O)(=O)c2ccc(C)cc2)cc1`?
ATG4B inhibitor: 2; CaV13 ICDI inh: -5; DSG3 Ab inh: 104; Glyco luc inh: 1

What do the screens show for `CN(CC(=O)Nc1ccccc1-c1ccccc1)Cc1ccccc1Cl`?
Vif imaging: -2; NSD2 HMT inh: -4; ATG4B inhibitor: 55*; CaV13 ICDI inh: -4; DSG3 Ab inh: 93; Glyco luc inh: -4; PLA2 counter: 52*

Results for CC/C(=N/Nc1ccc(Cl)cc1)c1cnnc(SC)n1 ?
Vif imaging: -6; NSD2 HMT inh: -2; ATG4B inhibitor: -3; CaV13 ICDI inh: -7; DSG3 Ab inh: 102; Glyco luc inh: 2

Results for O=[N+]([O-])c1ccc(NC(=S)N2CCOCC2)cc1 ?
Vif imaging: 5; NSD2 HMT inh: 1; ATG4B inhibitor: -6; CaV13 ICDI inh: -18; DSG3 Ab inh: 93; Glyco luc inh: 1

What do the screens show for `Fc1ccc(CNC(=S)NCc2ccc(F)cc2)cc1`?
Vif imaging: 11; NSD2 HMT inh: -4; ATG4B inhibitor: 42*; CaV13 ICDI inh: 1; DSG3 Ab inh: 112; Glyco luc inh: 0; ATG4B conf: 69*; PLA2 counter: 45

What do the screens show for `COc1cc2c(cc1OC)C(c1ccccc1)N(C(=O)CSCC(=O)O)CC2` (stereo not drawn)?
Vif imaging: -2; NSD2 HMT inh: 1; ATG4B inhibitor: -11; CaV13 ICDI inh: 1; DSG3 Ab inh: 102; Glyco luc inh: 2

Results for CCN(CC(=O)N1CCc2ccccc2C1)S(=O)(=O)c1ccc2ccccc2c1 ?
Vif imaging: -6; NSD2 HMT inh: -1; ATG4B inhibitor: 46*; CaV13 ICDI inh: -5; DSG3 Ab inh: 103; Glyco luc inh: 1; ATG4B conf: 66*; PLA2 counter: 41

Screens as filed in PubChem BioAssay.
